For the experiment, the target named is T1, Protein deacetylase HDAC6 (Homo sapiens) (UniProt Q9UBN7).
T1 sequence (whole entry): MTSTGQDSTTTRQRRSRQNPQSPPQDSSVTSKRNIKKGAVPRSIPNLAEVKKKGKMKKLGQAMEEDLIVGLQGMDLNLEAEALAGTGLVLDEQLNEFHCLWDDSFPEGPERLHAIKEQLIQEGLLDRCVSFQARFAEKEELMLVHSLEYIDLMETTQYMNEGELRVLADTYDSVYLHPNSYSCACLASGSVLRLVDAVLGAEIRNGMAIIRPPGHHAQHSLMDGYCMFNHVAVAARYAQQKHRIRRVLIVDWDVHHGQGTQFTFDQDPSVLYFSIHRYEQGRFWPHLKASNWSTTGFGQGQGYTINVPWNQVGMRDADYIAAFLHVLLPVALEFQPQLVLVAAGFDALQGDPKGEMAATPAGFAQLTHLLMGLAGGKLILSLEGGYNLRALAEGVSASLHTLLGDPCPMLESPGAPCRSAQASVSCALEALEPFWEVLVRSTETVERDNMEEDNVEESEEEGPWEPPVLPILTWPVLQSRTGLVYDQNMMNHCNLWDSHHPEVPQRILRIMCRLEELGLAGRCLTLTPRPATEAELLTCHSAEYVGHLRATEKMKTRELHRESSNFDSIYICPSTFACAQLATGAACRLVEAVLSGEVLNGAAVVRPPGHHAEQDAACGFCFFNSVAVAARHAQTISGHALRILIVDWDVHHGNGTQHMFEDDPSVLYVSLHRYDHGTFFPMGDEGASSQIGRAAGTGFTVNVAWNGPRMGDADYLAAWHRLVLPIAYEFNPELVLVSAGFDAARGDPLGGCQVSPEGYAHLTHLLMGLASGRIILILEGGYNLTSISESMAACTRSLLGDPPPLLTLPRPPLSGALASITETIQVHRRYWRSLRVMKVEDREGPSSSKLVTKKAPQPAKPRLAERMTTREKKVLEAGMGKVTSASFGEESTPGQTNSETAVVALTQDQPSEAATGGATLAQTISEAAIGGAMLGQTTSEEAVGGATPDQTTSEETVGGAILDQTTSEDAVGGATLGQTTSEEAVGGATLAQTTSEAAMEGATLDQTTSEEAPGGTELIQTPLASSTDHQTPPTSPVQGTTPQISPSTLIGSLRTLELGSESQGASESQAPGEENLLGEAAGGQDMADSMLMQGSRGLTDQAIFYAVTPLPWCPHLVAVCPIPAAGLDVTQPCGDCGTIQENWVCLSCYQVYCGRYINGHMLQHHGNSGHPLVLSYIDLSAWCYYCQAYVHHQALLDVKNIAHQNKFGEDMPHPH
The conditions noted are these: at 10 µM.

About 390 (7%) of roughly 5,600 compounds showed an effect of 50% or more. The full list was thinned out, with strong results kept by preference.

Usually inhibition stands for the drop in the measured response relative to a control, in per cent. Turning to `OC[C@H]1O[C@@H](Oc2cc(O)cc(/C=C/c3ccc(O)cc3)c2)[C@H](O)[C@@H](O)[C@@H]1O`, the inhibition is 31.5%.

In the case of `O=C1CC2(CCCC2)CC(=O)N1CCCCNCC1COc2ccccc2O1` (configuration not stated), the inhibition amounted to 18.1%. The figure for `NC(=O)c1ccc2[nH]ccc2c1` is 11.2%; for `COc1ccc([C@@H]2CC(=O)c3c(O)cc(O[C@@H]4O[C@H](CO[C@@H]5O[C@@H](C)[C@H](O)[C@@H](O)[C@H]5O)[C@@H](O)[C@H](O)[C@H]4O)cc3O2)cc1O` it is 14.3%; for `C[n+]1cccc(C(=O)[O-])c1` it is 7.12%. Turning to `NC(=O)N/N=C/c1ccc([N+](=O)[O-])o1`, the inhibition is -5.79%. The figure for `CN1C(CSCC(F)(F)F)Nc2cc(Cl)c(S(N)(=O)=O)cc2S1(=O)=O` (configuration not stated) is 11.5%. As to `COc1ccc(-c2cc(=O)c3c(OC)c(OC)c(OC)c(OC)c3o2)cc1`, the inhibition stood at 44.4%. The figure for `COc1cc([C@H]2Oc3cc([C@H]4Oc5cc(O)cc(O)c5C(=O)[C@@H]4O)ccc3O[C@@H]2CO)ccc1O` is 15.7%; for `Cn1c([N+](=O)[O-])cnc1COC(N)=O` it is 2.87%; for `O=c1c2ccccc2oc2ccccc12` it is 92.3%. As for `COC(=O)c1ccccc1-c1c2ccc(N)cc2[o+]c2cc(N)ccc12`, the inhibition was found to be 2.6%.

As for `O=C(O)Cc1ccc(-c2ccccc2)cc1`, the inhibition is 10.6%. Next, `CCCCC[C@H](O)/C=C/[C@@H]1[C@H]2C/C(=C/CCCC(=O)O)O[C@H]2C[C@H]1O`: 10.8%; `c1ccc(Cn2c(-c3ccc(OC[C@H](C4CCNCC4)n4c(-c5ccccc5)nc5ccccc54)cc3)nc3ccccc32)cc1`: 5.68%; `COc1cc2c(cc1OC)-c1cc3nc4ccccc4nc3n1C(C)(C)C2`: 19.3%. Next, `O=C1c2c(O)cc(O)cc2O[C@H](c2ccc(O)c(O)c2)[C@H]1O`: 10.8%. With `Cc1ccsc1/C=C/C1=NCCCN1C`, the inhibition was 1.45%. The figure for `Cc1csc(S(=O)(=O)N(CC(C)C)c2cc3c(cc2OCc2ccc(C(=O)O)cc2)CCC3)n1` is 1.78%; for `COc1cc2ncnc(Nc3ccc(Oc4ccccc4)cc3)c2cc1OC` it is 1.72%; for `Cc1ccccc1C(=O)c1ccc(Nc2ccc(Br)cc2N)cc1Cl` it is 3.48%. Take `N[C@@H]1CCN(O)C1=O`: the inhibition is 19.6%. In the case of `COc1ccc(-c2cc(=O)c3c(OC)c(OC)c(OC)c(OC)c3o2)cc1OC`, the inhibition was -2.26%. As for `CC(C)(C)c1cc(C(=O)/C(C#N)=N/Nc2cccc(Cl)c2)no1`, the inhibition stood at 58.9%.

Consider `Cc1cnc(NC(=O)Nc2cc(Br)c(C)cc2OC[C@@H]2CNCCO2)cn1`, for which the inhibition amounted to -8.01%. In the case of `O=C(NO)c1ccc2[nH]c(=O)c(CCCc3ccccc3)nc2c1`, the inhibition came to 99.2%. For the compound `Cc1cc(C)c(/C=C2\C(=O)Nc3ccccc32)[nH]1`, the inhibition came to 88.8%. In the case of `CCn1cc(C(=O)O)c(=O)c2ccc(-c3ccncc3)cc21`, the inhibition was 30.6%. For `CC(C)=CCC[C@](C)(O)[C@H]1CC[C@]2(C)[C@@H]1[C@H](O)C[C@@H]1[C@@]3(C)CC[C@H](O[C@@H]4O[C@H](CO)[C@@H](O)[C@H](O)[C@H]4O[C@@H]4O[C@H](CO)[C@@H](O)[C@H](O)[C@H]4O)C(C)(C)[C@@H]3CC[C@]12C`, the inhibition turned out to be 11.5%. Regarding `Cc1c(C(=O)NN2CCOCC2)nn(-c2ccc(Cl)cc2Cl)c1-c1ccc(I)cc1`, the inhibition is 0.27%.

Consider `CCNC(=O)[C@@H]1CCCN1C(=O)[C@H](CCCNC(=N)N)NC(=O)[C@H](CC(C)C)NC(=O)[C@@H](CC(C)C)NC(=O)[C@H](Cc1ccc(O)cc1)NC(=O)[C@H](CO)NC(=O)[C@H](Cc1c[nH]c2ccccc12)NC(=O)[C@H](Cc1c[nH]cn1)NC(=O)[C@@H]1CCC(=O)N1`, for which the inhibition was determined as 33.6%.

`C=C[C@@](C)(/C=C/c1ccc(O)cc1)CCC=C(C)C`: the inhibition amounted to 38.3%. On to `COc1cc(/C=C/c2ccc(OC)cc2OC)cc(OC)c1`, for which the inhibition was found to be 86.2%. Turning to `O=C(O)c1cccnc1Nc1cccc(C(F)(F)F)c1`, the inhibition came to 74.8%. With `O=C(OCCOCCO)c1ccccc1Nc1cccc(C(F)(F)F)c1`, the inhibition amounted to 46.4%. Regarding `O=C1c2cccc(O)c2C(=O)c2c(O)cccc21`, the inhibition worked out at 55.5%. With `C=C[C@@H]1C[C@]1(NC(=O)[C@@H]1C[C@@H]2CN1C(=O)[C@H](C(C)(C)C)NC(=O)O[C@@H]1C[C@H]1CCCCCc1nc3ccc(OC)cc3nc1O2)C(=O)NS(=O)(=O)C1CC1`, the inhibition amounted to 0.36%. As for `CNC(=O)CN(CCN(CCN(CC(=O)O)CC(=O)NC)CC(=O)O)CC(=O)O`, the inhibition stood at 17.5%. For `Cc1csc(NC(=O)CSc2ccc(-c3ccccc3)nn2)n1`, the inhibition stood at 31.4%.

For the compound `Cc1cc(O)c(C(=O)N[C@@H](C(=O)N[C@@H]2C(=O)N3C(C(=O)O)=C(CSc4nnnn4C)CS[C@H]23)c2ccc(O)cc2)cn1`, the inhibition was 29%. Regarding `Cc1nc(C#Cc2ccnc(Cl)c2)c(C)n1-c1ccc(F)cc1`, the inhibition was 5.29%.

Regarding `O=C(O)CCCN1C(=O)c2cccc3cccc(c23)C1=O`, the inhibition came out at -3.55%. Turning to `O=C1c2ccccc2-n2c1nc1ccccc1c2=O`, the inhibition came to 104%. Next, `CC(=O)Oc1c(C)cc(OCC(O)CNC(C)C)c(C)c1C` (configuration not stated): 28.4%. Turning to `CCNCCCNCCCCNCCCNCC`, the inhibition was 4.88%. The figure for `O=C(CCCl)NCc1ccccc1` is -3.62%; for `C[C@]12CC[C@H](O)CC1=CC[C@@H]1[C@@H]2CC[C@]2(C)C(c3cccnc3)=CC[C@@H]12` it is 11.3%; for `O=C(O)CCC(=O)c1ccc(-c2ccccc2)cc1` it is 58.7%.

For the compound `O=C(O)C[C@H]1CC[C@H](c2ccc(-c3ccc(Nc4ccc(C(F)(F)F)nc4)cn3)cc2)CC1`, the inhibition was determined as 17.5%. As to `COc1cc(C(C)=O)ccc1O`, the inhibition was 8.46%. The figure for `C[C@H](NCc1ccc(OCc2cccc(F)c2)cc1)C(N)=O` is 83.6%; for `CC1(C)CC(=O)C(C2C3=C(CC(C)(C)CC3=O)Oc3ccccc32)C(=O)C1` (configuration not stated) it is -3.93%; for `CC1OC1P(=O)(O)O` (configuration not stated) it is -9.26%. Regarding `CC(=O)N(O)C/C=C/c1cccc(Oc2ccccc2)c1`, the inhibition is 9.26%. With `NC(=O)OC[C@@H]1[C@H](NC(=O)/C(=N\OCC(=O)O)c2csc(N)n2)C(=O)N1S(=O)(=O)O`, the inhibition was 1.5%.

`Cn1cc(/C=C2/C(=O)Nc3cccnc32)c2ccccc21`: the inhibition came to 99.5%.

In the case of `O=C1Nc2cc(Br)ccc2/C1=C1/Nc2ccccc2/C1=N\O`, the inhibition was determined as 93.4%.
